According to PubChem BioAssay AID1159580 (chemical genetic matrix, 2015):
Among all 5,500 compounds or so, about 2,000 (36%) were called active. Roughly 18% stayed inconclusive and do not appear here. Rule as the data show it: active = normalized growth mostly below about 0.91 (no sharp cut-off); inconclusive = no clear call, values can overlap the other calls; inactive = mostly above about 0.92. Some of the results follow.

Experiment: chemical genetic growth profiling, strain panel (AID 1159580);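 also: tested at 20 µM; growth read once vehicle control cultures reached saturation at 30 °C; 1 = growth at the plate median or of vehicle wells; lower values mean less growth of the strain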
Settings: S. cerevisiae deletion strains, growth OD
[1] = locus YDL101C, strain DUN1, active compounds read low
[2] = locus YHR030C, strain SLT2, active compounds read low
[3] = locus YAL013W, strain DEP1, active compounds read low
[4] = locus YBR229C, strain ROT2, active compounds read low
[5] = locus YDR150W, strain NUM1, active compounds read low
[6] = locus YEL061C, strain CIN8, active compounds read low
[7] = locus YGR078C, strain PAC10, active compounds read low
[8] = locus YHR087W, strain rtc3, active compounds read low
[9] = locus YJL187C, strain SWE1, active compounds read low
[10] = locus YJR043C, strain POL32, active compounds read low
[11] = locus YJR075W, strain HOC1, active compounds read low
[12] = locus YKL190W, strain CNB1, active compounds read low
[13] = locus YLR039C, strain RIC1, active compounds read low
[14] = locus YLR058C, strain SHM2 (second series), active compounds read low
[15] = locus YLR085C, strain ARP6, active compounds read low
[16] = locus YLR262C, strain YPT6, active compounds read low
[17] = locus YML094W, strain GIM5, active compounds read low
[18] = locus YMR219W, strain ESC1, active compounds read low
[19] = locus YMR263W, strain SAP30, active compounds read low
[20] = locus YNL153C, strain GIM3, active compounds read low
[21] = locus YNL298W, strain CLA4 (second series), active compounds read low
[22] = locus YNL322C, strain KRE1, active compounds read low
[23] = locus YNR030W, strain Alg12, active compounds read low
[24] = locus YPL055C, strain LGE1, active compounds read low
[25] = locus YPL241C, strain CIN2, active compounds read low
[26] = locus YPR135W, strain CTF4, active compounds read low

Measured: normalized growth

N#Cc1cccc(CSc2nc3ccc(C(F)(F)F)cc3[nH]2)c1
active: locus YLR113W, strain HOG1, active compounds read low 0.793
inactive: locus YAR019C, strain CDC15, active compounds read low 0.965 | locus YBL105C, strain PKC1, active compounds read low 0.968 | locus YBR135W, strain CKS1, active compounds read low 0.973 | locus YBR136W, strain MEC1, active compounds read low 0.968 | locus YBR160W, strain CDC28, active compounds read low 0.968 | locus YDL017W, strain CDC7, active compounds read low 0.972 | locus YDL028C, strain MPS1, active compounds read low 0.978 | [1] 0.969 | locus YDL108W, strain KIN28, active compounds read low 0.973 | locus YDL132W, strain cdc53, active compounds read low 0.976 | locus YDL214C, strain PRR2, active compounds read low 0.893 | locus YDR052C, strain DBF4, active compounds read low 0.962 | locus YDR054C, strain cdc34, active compounds read low 0.962 | locus YDR226W, strain ADK1, active compounds read low 0.969 | locus YDR477W, strain SNF1, active compounds read low 0.903 | locus YER123W, strain YCK3, active compounds read low 0.881 | locus YER133W, strain GLC7, active compounds read low 0.895 | locus YFL009W, strain cdc4, active compounds read low 0.974 | locus YFL029C, strain CAK1, active compounds read low 0.966 | locus YFR003C, strain YPI1, active compounds read low 0.97 | locus YFR019W, strain FAB1, active compounds read low 0.936 | locus YFR028C, strain CDC14, active compounds read low 0.971 | locus YGR040W, strain KSS1, active compounds read low 0.908 | locus YGR052W, strain FMP48, active compounds read low 0.938 | locus YGR092W, strain DBF2, active compounds read low 0.933 | [2] 0.858 | locus YHR079C, strain IRE1, active compounds read low 0.851 | locus YHR082C, strain KSP1, active compounds read low 0.965 | locus YHR205W, strain SCH9, active compounds read low 0.898 | locus YIL147C, strain SLN1, active compounds read low 0.972 | locus YJL095W, strain BCK1, active compounds read low 0.901 | locus YJL128C, strain PBS2, active compounds read low 0.909 | locus YJL157C, strain FAR1, active compounds read low 0.89 | locus YJR016C, strain ILV3, active compounds read low 0.97 | locus YJR066W, strain TOR1 (second series), active compounds read low 0.848 | locus YJR066W, strain TOR1, active compounds read low 0.935 | locus YKL048C, strain ELM1, active compounds read low 0.963 | locus YKL067W, strain YNK1, active compounds read low 0.889 | locus YKL101W, strain HSL1, active compounds read low 0.901 | locus YKL193C, strain SDS22, active compounds read low 0.973 | locus YKL203C, strain TOR2, active compounds read low 0.937 | locus YLR133W, strain CKI1, active compounds read low 0.898 | locus YLR403W, strain SFP1, active compounds read low 0.907 | locus YML070W, strain DAK1, active compounds read low 0.889 | locus YMR001C, strain CDC5, active compounds read low 0.971 | locus YMR205C, strain PFK2 (second series), active compounds read low 0.924 | locus YMR277W, strain FCP1, active compounds read low 0.969 | locus YNL006W, strain LST8, active compounds read low 0.97 | locus YNL020C, strain ARK1, active compounds read low 0.892 | locus YNL161W, strain CBK1, active compounds read low 0.965 | locus YNL183C, strain NPR1, active compounds read low 0.92 | locus YNL207W, strain RIO2, active compounds read low 0.966 | locus YNL222W, strain SSU72, active compounds read low 0.976 | locus YNL307C, strain MCK1 (second series), active compounds read low 0.89 | locus YOL078W, strain AVO1, active compounds read low 0.974 | locus YOL136C, strain PFK27, active compounds read low 0.858 | locus YOR061W, strain CKA2, active compounds read low 0.9 | locus YOR119C, strain RIO1, active compounds read low 0.962 | locus YOR231W, strain MKK1, active compounds read low 0.871 | locus YOR329C, strain SCD5, active compounds read low 0.96 | locus YPL031C, strain PHO85, active compounds read low 0.88 | locus YPL153C, strain RAD53, active compounds read low 0.899 | locus YPL204W, strain HRR25, active compounds read low 0.877 | locus YPL209C, strain IPL1, active compounds read low 0.967 | locus YPL256C, strain CLN2, active compounds read low 0.882 | locus YPR025C, strain CCL1, active compounds read low 0.972 | locus YPR106W, strain ISR1, active compounds read low 0.956 | locus YPR111W, strain DBF20, active compounds read low 0.946 | strain NNK1, active compounds read low 0.944 | strain TSCII, active compounds read low 0.965

Cc1c(C)c(C)c(CSc2nc3ccccc3[nH]2)c(C)c1C
inactive: [3] 1.01 | [4] 1.02 | locus YCL061C, strain MRC1, active compounds read low 1.04 | [1] 1.03 | locus YDL134C, strain PPH21, active compounds read low 1.02 | [5] 1.02 | [6] 1.03 | [7] 1.03 | [2] 1.08 | [8] 1.04 | [9] 1.01 | [10] 1.04 | [11] 1.07 | [12] 1.03 | [13] 1.02 | [14] 1.06 | [15] 1.01 | [16] 1.03 | [17] 1.03 | [18] 1.01 | [19] 1.03 | [20] 1.05 | [21] 1.05 | [22] 1.02 | [23] 1.03 | [24] 1.08 | [25] 1.03 | [26] 1.26

N#Cc1cccc(CSC2=NCN(C3CC3)CN2)c1
inactive: [3] 1 | [4] 1.01 | [1] 0.98 | [5] 0.934 | [6] 1.02 | [7] 0.996 | [2] 1 | [8] 1.03 | [9] 1 | [10] 0.979 | [11] 0.989 | [12] 1.01 | [13] 1.05 | [14] 1.01 | [15] 0.993 | [16] 1.04 | [17] 1.01 | [18] 1.01 | [19] 0.952 | locus YMR307W, strain GAS1, active compounds read low 0.978 | [20] 0.997 | [21] 1.02 | [22] 0.999 | [23] 1.02 | [24] 0.886 | [25] 1.01 | [26] 1
